For twelve compounds, outcome and AC50 results are on record in PubChem BioAssay (EPA / NIEHS).

Values joined by “and” are separate entries in the source; they are usually repeats but may differ in a detail not shown here. Identical values can stand only once. Results filed as inconclusive are left out. Active and inactive are the calls of the source. The calls were made as follows: active = hit-call score of the fitted dose curve at least 0.9, where 1 is the maximum; inconclusive = response in the unintended direction; inactive = score below 0.9.

Usually AC50 stands for the midpoint of the concentration-response curve, whichever way the signal moves.

Assay [1] is described as follows: ArunA_NOG_NucleusCount: ArunA Biomedical's Neurite Outgrowth (NOG) Assay for Nucleus Count (AID 2283756). An outline of the steps:
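Viable neuron count, from Hoechst nuclei passing size and intensity gates, imaged at 20x on differentiated H9-derived human neurons. Exposure lasted 48 h from seeding; activity was scored relative to DMSO.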

A short description of assay [2]: ACEA_AR_agonist_AUC_viability: ACEA Biosciences xCELLigence Real-Time Cell Analysis on Androgen Receptor Agonism for Viability (AID 2283775).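 As to AC50: viability read 80 hours after compound addition.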 In short, it runs like this: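 Viability endpoint from xCELLigence impedance in 22Rv1 prostate cells at 80 h. Eight-point series, 100 uM maximum final.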
Assay [3] can be described thus: ACEA_AR_antagonist_AUC_viability: ACEA Biosciences xCELLigence Real-Time Cell Analysis on Androgen Receptor Antagonism for Viability (AID 2283776).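 Also: 22Rv1 human prostate cancer cells growing on impedance electrode plates; area under impedance growth curve at 80 h after dosing as viability; hits lower the growth signal relative to DMSO meaning cytotoxicity.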 An outline of the steps:
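22Rv1 prostate cells, continuous dosing up to 100 uM final (0.5% DMSO max), duplicate plates. Growth measured by impedance; AUC at 80 h, loss of signal vs DMSO.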

Assay [4] is described as follows: ACEA_ER_AUC_viability: ACEA Biosciences xCELLigence Real-Time Cell Analysis on Estrogen Receptor Agonism for Viability (AID 2283782).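 Also: hit means loss of impedance signal meaning reduced cell growth or viability.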 An outline of the steps: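 Viability endpoint: reduced impedance area under the curve relative to DMSO, recorded by real-time electrode sensing over ~80 h of continuous exposure. Duplicate plates of T47D in hormone-depleted medium; eight concentrations, 1:4 dilutions, 100 uM maximum.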

Assay [5] in a line: STM_H9_NormalizedViability: Cytotoxicity Assessment at 120 hours in the Stemina devTOX quickPredict H9 human embryonic stem cell (hESC)-based Assay (AID 2283784). In short, it runs like this:
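CellTiter-Fluor RFU, background-subtracted, expressed relative to 0.1% DMSO neutral control by plate. Pluripotent H9 cells; treatment with daily re-dosing. Plates carried 1uM methotrexate (positive) and 5 nM methotrexate (negative) references.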

Assay [6] deals with AR (gene 367) (UniProt P10275). The assay can be described thus: ACEA_AR_antagonist_80hr: ACEA Biosciences xCELLigence Real-Time Cell Analysis on Androgen Receptor Antagonism for Proliferation (AID 2283787).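 Also: 22Rv1 human prostate cancer cells with growth followed by electrical impedance; hits lower the impedance growth signal relative to DMSO.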 In short, it runs like this:
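Impedance-based real-time growth of 22Rv1 prostate cells, read 80 h after dosing. Eight concentrations, 1:4 series, top 100 uM final (0.5% DMSO), n = 2; signal decrease scored against DMSO.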

In assay [7] the target is Luciferin 4-monooxygenase (Photinus pyralis) (UniProt P08659). Put plainly: CCTE_Simmons_QuantiLum_inhib_2: CCTE's Firefly Luciferase Inhibition Assay, Simmons Lab (AID 2283767).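 As to AC50: potency for inhibitors that lower luciferase luminescence relative to DMSO.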 In short, it runs like this: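 Cell-free QuantiLum luciferase, 5 ng/well; compounds 5 nM–87.5 uM final, 8 conc, 0.5% DMSO; 30 min, 37C, dark. Detection reagent (150 uM D-luciferin, 147 uM dATP, CoA, DTT, pH 7.8 final) injected per well, kinetic luminescence. Triplicate biological replicates.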
Luciferin 4-monooxygenase (Photinus pyralis), sequence (P08659 whole entry, looked up): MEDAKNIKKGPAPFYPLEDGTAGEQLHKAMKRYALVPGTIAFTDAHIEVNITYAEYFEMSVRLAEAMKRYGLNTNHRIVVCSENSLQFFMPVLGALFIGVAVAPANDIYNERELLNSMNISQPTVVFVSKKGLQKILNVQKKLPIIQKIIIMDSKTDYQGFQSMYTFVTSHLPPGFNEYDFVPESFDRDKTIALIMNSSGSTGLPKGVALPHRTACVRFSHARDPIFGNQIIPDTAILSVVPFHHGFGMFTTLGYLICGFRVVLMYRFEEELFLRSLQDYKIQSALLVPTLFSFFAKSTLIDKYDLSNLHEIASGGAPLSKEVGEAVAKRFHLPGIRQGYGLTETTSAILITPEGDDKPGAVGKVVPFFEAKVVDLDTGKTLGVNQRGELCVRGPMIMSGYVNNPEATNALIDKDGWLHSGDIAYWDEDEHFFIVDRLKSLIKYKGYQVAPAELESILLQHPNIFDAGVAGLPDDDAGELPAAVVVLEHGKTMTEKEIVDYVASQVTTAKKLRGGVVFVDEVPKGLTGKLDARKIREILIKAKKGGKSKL

Assay [8] concerns the target AR (gene 367) (UniProt P10275). The assay can be described thus: ACEA_AR_agonist_80hr: ACEA Biosciences xCELLigence Real-Time Cell Analysis on Androgen Receptor Agonism for Proliferation (AID 2283783).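 Also: hits increase impedance growth signal above DMSO baseline.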 In short, it runs like this: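 Eight concentrations, 1:4 serial dilution from a 100 uM final top, in biological duplicate. Impedance-based real-time growth of 22Rv1 cells after overnight baseline, recorded hourly and read at 80 hours. Controls: testosterone, MG132, assay media.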

A short description of assay [9]: ArunA_NOG_NeuriteLength: ArunA Biomedical's Neurite Outgrowth (NOG) Assay for Neurite Length (AID 2283757). An outline of the steps:
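Total neurite length per neuron, from traced βIII-tubulin-labelled processes longer than 10 um on viable Hoechst-gated cells, was scored as decrease from DMSO. Cells were hESC (H9)-derived neurons given 48 h chemical exposure immediately after seeding.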

Assay [10] is described as follows: ArunA_NOG_NeuritesPerNeuron: ArunA Biomedical's Neurite Outgrowth (NOG) Assay for Neurites Per Neuron (AID 2283758). An outline of the steps:
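Differentiated human H9-derived neurons exposed to chemicals for 48 h from seeding, then stained with Hoechst and βIII-tubulin/DyLight 488. Automated imaging counted neurites (processes >10 um) per valid neuron; loss of signal versus DMSO scored.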

The nature of assay [11]: ArunA_NOG_BranchPointsPerNeurite: ArunA Biomedical's Neurite Outgrowth (NOG) Assay for Branch Points Per Neurite (AID 2283759). An outline of the steps:
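Automated image analysis traced neurites (processes >10 um) from valid cell bodies after Hoechst and βIII-tubulin staining. hNN cells from H9 embryonic stem cells, 48 h exposure. Fitted bidirectionally against DMSO.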

AR (gene 367), sequence (P10275 whole entry, looked up): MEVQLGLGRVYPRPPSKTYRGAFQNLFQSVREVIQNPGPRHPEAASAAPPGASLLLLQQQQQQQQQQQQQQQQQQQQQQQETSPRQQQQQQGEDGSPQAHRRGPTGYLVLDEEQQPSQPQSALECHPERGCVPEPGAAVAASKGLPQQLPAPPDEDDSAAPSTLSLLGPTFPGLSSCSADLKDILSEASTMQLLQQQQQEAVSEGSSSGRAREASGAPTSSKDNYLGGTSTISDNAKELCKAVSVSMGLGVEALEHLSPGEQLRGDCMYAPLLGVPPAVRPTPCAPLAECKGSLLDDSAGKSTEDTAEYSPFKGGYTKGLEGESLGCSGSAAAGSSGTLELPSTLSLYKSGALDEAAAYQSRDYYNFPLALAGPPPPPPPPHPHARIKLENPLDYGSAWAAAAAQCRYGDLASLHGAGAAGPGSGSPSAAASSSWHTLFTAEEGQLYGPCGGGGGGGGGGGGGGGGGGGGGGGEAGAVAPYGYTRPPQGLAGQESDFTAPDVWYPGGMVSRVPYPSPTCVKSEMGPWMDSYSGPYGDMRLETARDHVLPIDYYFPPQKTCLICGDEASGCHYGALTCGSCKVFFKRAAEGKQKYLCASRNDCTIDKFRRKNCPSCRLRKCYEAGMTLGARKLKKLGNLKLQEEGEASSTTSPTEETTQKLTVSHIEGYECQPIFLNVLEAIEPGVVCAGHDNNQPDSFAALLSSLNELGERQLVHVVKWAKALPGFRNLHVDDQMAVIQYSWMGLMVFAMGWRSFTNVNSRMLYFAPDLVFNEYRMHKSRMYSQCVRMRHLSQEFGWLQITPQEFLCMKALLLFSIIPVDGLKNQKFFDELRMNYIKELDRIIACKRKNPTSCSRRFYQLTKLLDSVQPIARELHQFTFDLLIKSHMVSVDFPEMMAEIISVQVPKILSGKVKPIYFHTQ

As for `CCCCC(CC)COP(=O)(Oc1ccccc1)Oc1ccccc1` (stereo unspecified), the outcome in assay [1], in assay [2] and in assay [5] was inactive. The AC50 is 16.6 µM (active) in assay [3], 85.5 µM (active) in assay [4] and 16.6 µM (active) in [6].
For the compound `ClC(Cl)(Cl)c1ccccc1`, the call in assay [2] and in assay [3] was inactive.
As for `c1ccc2c(c1)Nc1ccccc1S2`, the result in assay [7], in [2], in assay [4] and in [5] was inactive. The AC50 in assay [3] was 21.7 µM (active).
On to `O=C(O)C(Cl)Cl`, for which the call in [2] and in assay [3] was inactive.
Take `CCCCCCCc1ccc(O)cc1`: the AC50 in [7] was 43.6 µM (active); in [2], 29.2 µM (active); in assay [3], 50 µM (active); in [4], 28 µM (active) and 26.6 µM (active) and 27.7 µM (active); in assay [6], 50 µM (active). In assay [8], the result was inactive.
As to `OCC1CO1` (stereo unspecified), the result in assay [2] and in assay [3] was inactive.
Regarding `Cc1cccc(N)c1`, the call in [7], in assay [2] and in assay [3] was inactive.
Consider `CCCCN(CC)C(=O)SCCC`, for which the outcome in assay [7], in assay [2], in assay [3], in assay [8] and in [6] was inactive.
Regarding `CCC1(c2ccccc2)C(=O)N=C(O)NC1=O` (stereo unspecified), the compound was classed as inactive in assay [7], in assay [2], in assay [3] and in [5].
For the compound `CCOc1ccc(C(C)(C)COCc2cccc(Oc3ccccc3)c2)cc1`, the call in assay [2] was inactive. Moreover, the AC50 in [3] is 50 µM (active).
Take `O=C(O)C1C(C(=O)O)C2(Cl)C(Cl)=C(Cl)C1(Cl)C2(Cl)Cl` (stereo unspecified): the call in assay [9], in assay [10], in assay [11], in assay [2], in assay [3] and in [5] was inactive.
For the compound `Nc1ccc2ccccc2c1`, the AC50 in assay [7] was 53.8 µM (active). Further, the result in assay [3] and in [5] was inactive.
